Results as given in PubChem BioAssay AID2283193 (EPA ToxCast).
Results filed as inconclusive are left out. Activity calls are given as the source filed them. How the source made its calls: active means hit-call score of the fitted dose curve at least 0.9, where 1 is the maximum; inconclusive means response in the unintended direction; inactive means score below 0.9.

Target: human Protein Kinase C, zeta (PKCz), PRKCZ (gene 5590) (UniProt Q05513)
Experiment: NVS_ENZ_hPKCz: NovaScreen (NVS) Enzymatic Assay for human Protein Kinase C, zeta (PKCz)
Procedure: NVS_ENZ_hPKCz is a biochemical, single-readout assay that uses extracted gene-proteins in a cell-free assay. Measurements were taken 1 hour after chemical dosing in a 384-well plate.NVS_ENZ_hPKCz is one of one assay component(s) measured or calculated from the NVS_ENZ_hPKCz assay. It is designed to make measurements of enzyme activity, a form of enzyme reporter, as detected with fluorescence intensity signals by Fluorescence and electrophoretic mobility shift technology.Data from the assay component NVS_ENZ_hPKCz was analyzed into 1 assay endpoint. This assay endpoint, NVS_ENZ_hPKCz, was analyzed in the positive analysis fitting direction relative to DMSO as the negative control and baseline of activity. Using a type of enzyme reporter, loss-of-signal activity can be used to understand changes in the enzymatic activity as they relate to the gene PRKCZ. Furthermore, this assay endpoint can be referred to as a primary readout, because this assay has produced multiple assay endpoints where this one serves a enzymatic activity function. To generalize the intended target to other relatable targets, this assay endpoint is annotated to the kinase intended target family, where the subfamily is serine/threonine kinase. […]

Sequence of human Protein Kinase C, zeta (PKCz), PRKCZ (gene 5590) (Q05513 whole entry, looked up): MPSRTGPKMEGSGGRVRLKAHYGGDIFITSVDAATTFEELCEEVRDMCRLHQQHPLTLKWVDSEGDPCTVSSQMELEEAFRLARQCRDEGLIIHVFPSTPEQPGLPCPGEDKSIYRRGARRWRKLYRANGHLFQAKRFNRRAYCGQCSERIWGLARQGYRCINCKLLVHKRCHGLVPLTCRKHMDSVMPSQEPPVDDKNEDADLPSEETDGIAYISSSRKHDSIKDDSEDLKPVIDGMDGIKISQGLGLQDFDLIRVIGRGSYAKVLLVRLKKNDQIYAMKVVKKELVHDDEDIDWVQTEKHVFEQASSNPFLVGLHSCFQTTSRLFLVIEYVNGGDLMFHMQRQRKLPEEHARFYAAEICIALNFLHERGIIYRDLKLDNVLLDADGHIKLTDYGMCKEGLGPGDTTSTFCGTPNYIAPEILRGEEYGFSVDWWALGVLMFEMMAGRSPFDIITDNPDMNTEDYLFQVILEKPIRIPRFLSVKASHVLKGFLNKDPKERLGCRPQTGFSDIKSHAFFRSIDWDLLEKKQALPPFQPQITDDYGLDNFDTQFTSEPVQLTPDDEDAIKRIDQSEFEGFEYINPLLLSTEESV

How did the outcome turn out when `CCCCC(CC)COC(=O)c1ccccc1C(=O)O` (stereo unspecified) was run?
The outcome was “inactive”.
